SMN2 splice up: enhancers of SMN2 splice variant expression; HEK293 SMN2-luciferase splicing reporter, luminescence, 30-36 h; Potency, µM (series often up to 46.1 µM), without a hit: at the top dose activity change, positive = activation, usual class: activators; hit rate 2.8% among 210,000; AID 1458; also: % of control where 0% means no effect; nearly all actives have a fitted effect of over 55% in size
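HEK293 cells carry an SMN2 minigene-luciferase reporter in which exon 7 inclusion puts luciferase in frame. Cells were seeded at 2000 cells/well, attached for 10-12 hours, then exposed to compounds for 30-36 hours at 37C before ONE-Glo luminescence.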
FLuc counter: counter-screen for miR-21 project: firefly luciferase inhibitors or activators; Potency, µM (doses to about 57.5 µM), without a hit: at the highest dose activity change, negative = inhibition, hits mostly inhibitors; purified FLuc, Km substrates, luminescence inhibition; hit rate 6.9% among 360,000;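 also: plate controls were vehicle for no effect and reference inhibitor for full effect; nearly all actives have a fitted effect of over 55% in size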
Target sequence (P08659 whole entry, looked up): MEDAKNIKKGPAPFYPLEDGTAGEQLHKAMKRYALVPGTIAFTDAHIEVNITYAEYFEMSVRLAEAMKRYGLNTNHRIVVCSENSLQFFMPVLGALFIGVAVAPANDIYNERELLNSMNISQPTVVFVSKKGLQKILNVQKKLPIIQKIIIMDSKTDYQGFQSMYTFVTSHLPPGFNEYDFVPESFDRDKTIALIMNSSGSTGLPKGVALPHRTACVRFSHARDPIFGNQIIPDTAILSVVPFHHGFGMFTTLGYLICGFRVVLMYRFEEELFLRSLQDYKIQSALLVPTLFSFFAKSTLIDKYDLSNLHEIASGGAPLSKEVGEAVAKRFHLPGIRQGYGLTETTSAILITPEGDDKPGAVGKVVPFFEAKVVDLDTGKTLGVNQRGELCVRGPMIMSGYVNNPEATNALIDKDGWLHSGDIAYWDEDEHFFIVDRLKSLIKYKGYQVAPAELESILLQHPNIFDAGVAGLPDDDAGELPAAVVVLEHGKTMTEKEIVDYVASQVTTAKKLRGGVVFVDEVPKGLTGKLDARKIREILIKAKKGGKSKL
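Purified P. pyralis luciferase (10nM final) with 10uM D-luciferin and 10uM ATP (Km levels) in 50mM Tris acetate pH 7.5, 10mM Mg acetate, 0.01% Tween-20, 0.05% BSA; qHTS 6-point titration, ~60 µM downward; luminescence read.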
ELG1 genotox: genotoxicity induction in ELG1-luciferase HEK293T cells | HEK293T ELG1-luciferase reporter, luminescence, 16 h | Potency, µM (series often up to 46 µM), for the others: at the top dose activity change, positive = activation, actives largely listed as activators | hit rate 1.3% among 330,000 | AID 504466; also: % of control where 0% means no effect; nearly all actives have a fitted effect of over 60% in size
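Luminescence read-out: rising ELG1-luciferase signal, reflecting elevated ELG1 protein under genetic stress, flags genotoxic compounds. Cells were treated for 16 hr at 37 °C before ONE-Glo detection.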
NPC1 promoter act: NPC1 promoter activation; hit rate 2.4% among 320,000; Potency, µM (titrated, usually from 9.22 µM), for the others: at the top dose activation, actives largely listed as activators; Huh7 NPC1 promoter luciferase reporter, 24 h; also: % of control where 0% means no effect; nearly all actives have a fitted effect of over 60% in size
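Luciferase expression driven by the NPC1 promoter was measured in stably transfected Huh7 cells after a 24 h compound incubation, using a luciferase reagent and a luminescence read.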
Rab9 promoter act: activators of Rab9 promoter. Huh7 Rab9 promoter-luciferase reporter, luminescence, 24 h. Potency, µM (top dose mostly 9.22 µM), for the others: at the top dose activation, negative = inhibition, actives largely listed as activators. hit rate 2.8% among 320,000. AID 485297; also: % of control where 0% means no effect; nearly all actives have a fitted effect of over 60% in size
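Using Huh7 cells stably transfected with Rab9 promoter–luciferase, compounds were incubated 24 h at 37 °C, 5% CO2; luciferase luminescence was read 10 min after reagent addition.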
Luc counter: blocks Kinase-Glo luciferase, a counter-screen artifact; Potency, µM (highest dose often 38.3 µM), for inactives: top-dose activity change, negative = inhibition, most hits filed as inhibitors; Kinase-Glo luciferase, ATP luminescence, 8 min; hit rate 0.28% among 200,000; also: % is scaled to controls: 0 for no effect and ±100 for the full control effect; nearly all actives have a fitted effect of over 60% in size
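Compound is pinned into ATP-containing buffer (10 uM ATP, imidazole pH 7.2, 7 mM MgCl2). Kinase-Glo luciferase reagent is then added. Light output is recorded following an 8-min room-temperature incubation.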
* hit, by the source's call; ? = inconclusive; . = no result shown; [ ] = another dose, or the depositor's remark. Rows were chosen to be rich in hits. Some 7.5% of all compounds tested hit in one or more screens of this group. Calls follow the shape of the dose curve; as a rule, active = well fitted curve in the direction sought with a large enough effect; inconclusive = small, poorly fitted or top-dose-only effect, or another doubt; inactive = no such curve, though single readings can be large; an effect the other way counts as inactive or inconclusive. Potency is read from the fitted curve at half-maximal effect.

SMILES	SMN2 splice up	FLuc counter	ELG1 genotox	NPC1 promoter act	Rab9 promoter act	Luc counter
O=C(N[C@H]1/C=C\[C@@H](O)CCCC1)OCc1ccccc1	.	.	15µM*	.	.	.
CN(C)c1ccc(N=Nc2ccccc2C(=O)OCC(=O)NC2CCCC2)cc1	.	2.7µM*	2%	11%	25%	.
Nc1ccnc2c1ncn2[C@@H]1O[C@H](CO)[C@@H](O)[C@H]1O	-24%	.	.	.	.	.
COc1ccccc1C(=O)NCc1ccc2c(c1)CCN2C(=O)c1ccncc1	.	-1%	.	.	.	.
O=C(Nc1nc2ccccc2s1)c1ccc(N2CCCCC2)c([N+](=O)[O-])c1	5%[1.84 µM]	9.5µM*	-4%	?	2µM*	3%
Cc1ccc(-c2ccc(SCC(=O)N3CCc4ccccc43)nn2)cc1	23%	?	10%	1%	16%	-3%
CCCCC(=O)Nc1cc(-c2nc3ccccc3o2)ccc1OC	7%	-11%	.	.	.	.
Cc1cc(C)cc(OC(=O)c2cc(-c3ccc4c(c3)OCCO4)on2)c1	.	-29%	.	.	.	.
COc1ccc(CCC(=O)NCc2nc3cccnc3n2Cc2cccc(OC)c2)cc1	.	-5%	.	.	.	.
COc1ccc(NC(=O)/C=C/c2ccccc2)c([N+](=O)[O-])c1	10µM*	?	?	?	3.2µM*	-6%
CN(C)S(=O)(=O)Nc1ccc(-c2cn3ccsc3n2)cc1	.	27µM*	.	.	.	.
Cc1ccc(-c2nc3ccsc3c(=O)o2)cc1	105%	2.7µM*	18µM*	2.8µM*	2.5µM*	-12%
COc1cccc2cc(-c3nc(-c4ccccc4F)no3)c(=O)oc12	.	0.17µM*	.	.	.	.
Clc1ccc(OCc2cn3cccnc3n2)c2ncccc12	11µM*	?	16µM*	?	?	-4%
CSc1ccc(/C=N/NC(=O)c2ccc(C)c(C)c2)cc1	11%	19µM*	6%	2%	-1%	-6%
COc1nc(-c2ccccc2)ccc1-c1noc(C)n1	14%	?	.	.	.	-1%
COc1ccccc1N1CCN(S(=O)(=O)CCNC(=O)COc2ccc(C(C)C)cc2)CC1	.	24µM*	.	.	.	.
CCCCn1cc(S(=O)(=O)c2ccccc2)c(=O)c2cc(F)c(N3CCC(C)CC3)cc21	.	2%	.	.	.	.
NC(=S)N/N=C/c1c(O)ccc2ccccc12	.	-4%	-12%	9%	-15%	.
O=C(CSc1ncc(-c2ccc(F)cc2)[nH]1)N1CCCCC1	11µM*	?	?	28%	?	-2%
Cc1[nH]c2ccccc2c1-c1csc(N)n1	.	0%	2%	-5%	1%	.
CC1CCC(NC(=O)c2cc3ccccc3cc2O)CC1 (stereo not drawn)	.	5.4µM*	13%	?	2.2µM*	.
Cc1cc2ccccc2n2c(SCC(=O)Nc3cccc(C(F)(F)F)c3)nnc12	2%	-5%	.	.	.	.

Screens as filed in PubChem BioAssay.
